Test systems include SK-MEL-2 melanoma; SN12C renal; UO-31 renal; TK-10 renal; ACHN renal; CAKI-1 renal; A498 renal; CCRF-CEM leukemia; MOLT-4 leukemia; SR leukemia; RPMI-8226 leukemia; OVCAR-8 ovarian; OVCAR-5 ovarian; OVCAR-4 ovarian; SK-OV-3 ovarian; IGROV1 ovarian; OVCAR-3 ovarian; HS 578T breast; NCI/ADR-RES ovarian.
What all share (assay): NCI-60 one-dose screen, 48 h (100 = growth as untreated, 0 = no growth, -100 = all killed)
What all share (conditions): 10 µM unless noted

Each structure is given as a SMILES string. The panel holds about 83,000 compounds, 20% with a hit somewhere; the sample as a whole holds those more often.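 The endpoint reported here, percent growth, reads 100 for growth as untreated, 0 for no net growth and -100 for all cells dead.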 A number with no mark means an inactive call. Calls of active or inactive are those of the source. Rule for the calls: active = growth percent below 10; inactive = the rest.

Take `Cc1cc(=O)n(Nc2ccccc2)c(O)c1C#N`: the growth in the assay on SK-MEL-2 melanoma is 96.4%; in the assay with SN12C renal, 99.4%; in the assay on UO-31 renal, 62%; in the assay with TK-10 renal, 104%; in the assay with ACHN renal, 104%; in the assay on CAKI-1 renal, 92.5%. The growth with A498 renal is 115%; in the assay with CCRF-CEM leukemia, 99.8%; in the assay on MOLT-4 leukemia, 103%; with SR leukemia, 88.9%; with RPMI-8226 leukemia, 99.8%; with OVCAR-8 ovarian it was 106%. The growth in the assay on OVCAR-5 ovarian is 105%; with OVCAR-4 ovarian, 108%; with SK-OV-3 ovarian it was 99.6%; in the assay on IGROV1 ovarian, 101%; with OVCAR-3 ovarian it was 98.6%; with HS 578T breast, 100%. Also, the growth in the assay with NCI/ADR-RES ovarian is 102%.

For the compound `CC(=O)NC(CCc1ccc(Cl)c(Cl)c1)c1cccc(O)c(=O)c1` (stereo unspecified), the growth in the assay with SK-MEL-2 melanoma is 17.8%; in the assay on SN12C renal, 12.4%; with UO-31 renal, -20.9% (active); in the assay on TK-10 renal, 25.8%; with ACHN renal, 17.5%; in the assay with CAKI-1 renal, -0.0278% (active). Also, the growth in the assay on A498 renal is 36%; in the assay with CCRF-CEM leukemia, 4.93% (active); in the assay with MOLT-4 leukemia it was 4.68% (active); in the assay with SR leukemia it was 6.21% (active); in the assay with RPMI-8226 leukemia, 13.9%; in the assay on OVCAR-8 ovarian, 13.9%. In addition, the growth in the assay with OVCAR-5 ovarian was 47%; in the assay with OVCAR-4 ovarian, 24.5%; in the assay on SK-OV-3 ovarian it was 12.7%; in the assay on OVCAR-3 ovarian, 20.1%; in the assay on HS 578T breast, 54.1%.

Consider `CCOC(=O)CSCCC#N`, for which the growth with SK-MEL-2 melanoma was 105%; with SN12C renal it was 97.9%; in the assay with UO-31 renal, 98.8%; in the assay on TK-10 renal, 101%; in the assay with ACHN renal, 95.2%; in the assay on CAKI-1 renal it was 96%. Also, the growth was 83.1% in the assay on A498 renal; 102% in the assay with CCRF-CEM leukemia; 91.5% in the assay with MOLT-4 leukemia; 94.2% with SR leukemia; 106% in the assay with RPMI-8226 leukemia; 96.8% with OVCAR-8 ovarian. In addition, the growth with OVCAR-5 ovarian is 85%; in the assay with OVCAR-4 ovarian, 105%; in the assay on SK-OV-3 ovarian, 92.5%; in the assay with IGROV1 ovarian it was 107%; in the assay on OVCAR-3 ovarian, 111%; in the assay with HS 578T breast it was 107%. In the assay with NCI/ADR-RES ovarian, the growth is 100%.

Take `Cc1[nH]nc(C(N)=O)c1[N+](=O)[O-]`: the growth with SK-MEL-2 melanoma is 119%; in the assay on SN12C renal it was 98.4%; in the assay with UO-31 renal it was 96.8%; in the assay on TK-10 renal, 106%; in the assay on ACHN renal, 99.3%; in the assay with CAKI-1 renal, 102%. Also, the growth in the assay with A498 renal is 78.4%; in the assay with CCRF-CEM leukemia, 105%; in the assay on MOLT-4 leukemia, 109%; in the assay on SR leukemia, 84.7%; in the assay with RPMI-8226 leukemia, 96.3%; in the assay with OVCAR-8 ovarian, 108%. For the same compound, the growth with OVCAR-5 ovarian is 104%; in the assay on OVCAR-4 ovarian, 122%; with SK-OV-3 ovarian it was 101%; in the assay with IGROV1 ovarian, 115%; in the assay on OVCAR-3 ovarian, 101%; in the assay with HS 578T breast, 87.7%. In the assay on NCI/ADR-RES ovarian, the growth was 102%.

`CC(=O)c1cccs1`: the growth is 112% with SK-MEL-2 melanoma; 96.8% with SN12C renal; 106% in the assay with UO-31 renal; 103% with TK-10 renal; 102% in the assay with ACHN renal; 102% in the assay with CAKI-1 renal. Besides, the growth is 76.6% in the assay with A498 renal; 113% in the assay on CCRF-CEM leukemia; 95.4% in the assay with MOLT-4 leukemia; 92.9% with SR leukemia; 110% with RPMI-8226 leukemia; 102% in the assay on OVCAR-8 ovarian. The growth in the assay with OVCAR-5 ovarian was 103%; in the assay with OVCAR-4 ovarian it was 106%; with IGROV1 ovarian, 110%; in the assay on OVCAR-3 ovarian it was 103%; with HS 578T breast, 99.2%; in the assay on NCI/ADR-RES ovarian, 95.6%.

As for `COC1OC(C(COC(C)=O)OC(C)=O)C(OC(C)=O)C(OC(C)=O)C1OC(C)=O` (stereo unspecified), the growth is 113% in the assay on SK-MEL-2 melanoma; 107% with SN12C renal; 83.8% in the assay with UO-31 renal; 107% with TK-10 renal; 95.3% in the assay with ACHN renal; 96.2% in the assay on CAKI-1 renal. Besides, the growth was 125% with A498 renal; 104% in the assay on CCRF-CEM leukemia; 93.5% in the assay with MOLT-4 leukemia; 87.3% in the assay with SR leukemia; 98.7% in the assay on RPMI-8226 leukemia; 103% in the assay on OVCAR-8 ovarian. For the same compound, the growth was 89.7% with OVCAR-5 ovarian; 107% in the assay on OVCAR-4 ovarian; 110% in the assay with SK-OV-3 ovarian; 104% in the assay on IGROV1 ovarian; 118% with OVCAR-3 ovarian; 129% in the assay on HS 578T breast. Also, in the assay with NCI/ADR-RES ovarian, the growth was 105%.

On to `O=C1C=CC(=O)C2=C1CCCC2`, for which the growth in the assay on SK-MEL-2 melanoma was 110%; with SN12C renal it was 98.7%; in the assay with UO-31 renal it was 70.9%; in the assay on TK-10 renal it was 132%; in the assay with ACHN renal it was 90%; in the assay with CAKI-1 renal it was 79%. In addition, the growth in the assay with A498 renal is 132%; in the assay with CCRF-CEM leukemia, 18.8%; in the assay on MOLT-4 leukemia, 31.1%; in the assay with SR leukemia, 68.1%; with RPMI-8226 leukemia, 72.4%; in the assay with OVCAR-8 ovarian it was 95.1%. In addition, the growth is 108% with OVCAR-5 ovarian; 88% in the assay on OVCAR-4 ovarian; 89.4% in the assay with SK-OV-3 ovarian; 80.5% in the assay with IGROV1 ovarian; 89% with OVCAR-3 ovarian; 94.8% in the assay on NCI/ADR-RES ovarian.

Turning to `COC1OC(C(O)C(O)CO)C(O)C(O)C1O` (stereo unspecified), the growth with SK-MEL-2 melanoma is 99.5%; with SN12C renal, 94.1%; in the assay with UO-31 renal it was 97.1%; in the assay with TK-10 renal, 107%; in the assay on ACHN renal, 101%; in the assay with CAKI-1 renal it was 95.6%. Moreover, the growth in the assay with A498 renal was 107%; with CCRF-CEM leukemia, 95.4%; with MOLT-4 leukemia it was 105%; in the assay with SR leukemia, 97.7%; in the assay with RPMI-8226 leukemia, 93.3%; with OVCAR-8 ovarian, 105%. The growth with OVCAR-5 ovarian was 88.7%; in the assay with OVCAR-4 ovarian, 109%; with SK-OV-3 ovarian, 95.6%; in the assay on IGROV1 ovarian it was 103%; in the assay on OVCAR-3 ovarian, 109%; in the assay with HS 578T breast it was 109%. The growth in the assay with NCI/ADR-RES ovarian is 106%.

With `NC(=O)NCCO`, the growth was 108% with SK-MEL-2 melanoma; 101% in the assay on SN12C renal; 94.1% in the assay with UO-31 renal; 96.5% with TK-10 renal; 107% with ACHN renal; 95.2% in the assay on CAKI-1 renal. Further, the growth in the assay with A498 renal was 77.1%; in the assay with CCRF-CEM leukemia it was 85%; with MOLT-4 leukemia, 96.3%; in the assay with SR leukemia, 96.2%; in the assay with RPMI-8226 leukemia, 101%; in the assay with OVCAR-8 ovarian, 99.8%. Besides, the growth was 106% in the assay on OVCAR-5 ovarian; 110% in the assay with OVCAR-4 ovarian; 105% in the assay on IGROV1 ovarian; 106% with OVCAR-3 ovarian; 94.2% in the assay with HS 578T breast; 97.7% in the assay on NCI/ADR-RES ovarian.

Source of the values: PubChem BioAssay (NCI).
